# Measured values as given in PubChem BioAssay (NCI).
# This is part of a sample that, as a whole, favours compounds with a hit. Of some 83,000 tested, about 20% had one in any assay.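 Assay: single dose, 48 h. Readout: percent growth (0 = no net growth; negative = cell death). Active: <10.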 Values without a mark were called inactive. Active and inactive are the calls of the source.
# What was measured:
# Test in all cases: NCI-60 one-dose screen, 48 h (100 = growth as untreated, 0 = no growth, -100 = all killed)
# Settings in all cases: 10 µM unless noted
# BT-549 breast = test system: BT-549 breast
# MDA-MB-435 melanoma = test system: MDA-MB-435 melanoma
# SW-620 colon = test system: SW-620 colon
# MCF7 breast = test system: MCF7 breast
# HCT-116 colon = test system: HCT-116 colon
# HCC-2998 colon = test system: HCC-2998 colon
# KM12 colon = test system: KM12 colon
Structure (SMILES),growth (BT-549 breast),growth (MDA-MB-435 melanoma),growth (SW-620 colon),growth (MCF7 breast),growth (HCT-116 colon),growth (HCC-2998 colon),growth (KM12 colon)
c1cncc(CNc2ccccc2-c2nnc(Nc3ccc4c(c3)OCO4)o2)c1,39.2%,-28% (active),30.6%,9.29% (active),8.54% (active),20.1%,3.86% (active)
Cc1cc2c(cc1[N+](=O)[O-])NC(CNC(C)C)CC2 (configuration not stated),102%,107%,111%,105%,96.2%,86.6%,107%
COC(=O)[C@]1(CCSC)N[C@H](c2cn(-c3ccccc3)nc2C)[C@@H]2C(=O)N(c3ccccc3)C(=O)[C@@H]21,95.5%,106%,107%,98.5%,98.3%,95.2%,107%
CCN(CC)c1ccc(CN(CC(=O)c2ccc(Cl)c(Cl)c2)Cc2ccccc2)cc1,109%,106%,96%,95.5%,104%,107%,109%
COc1ccc2c(c1)[nH]c(=O)c1c3cc(OC)c(OC)cc3cn21,10.5%,-20.3% (active),31.7%,17.5%,-18.8% (active),25.8%,-33% (active)
CCCCCCCCCCCCNc1ncnc2[nH]ncc12,62.9%,71.7%,83.1%,59%,53.3%,92.4%,79.2%
ClC1=C(Cl)C(Cl)=C(Cl)C1=C/C=C/c1ccccc1,-12.6% (active),-28.5% (active),-55.2% (active),-19.6% (active),-98% (active),-93.3% (active),-77.8% (active)
COC1=CC(c2ccc[nH]2)=N/C1=C\c1[nH]c(C)c(C(=O)CCC(=O)Oc2ccc3c(c2)CCC2C3CC[C@]3(C)C(=O)CC[C@@H]23)c1C (some centres not stated),70.2%,93.7%,27.9%,50.2%,20.3%,79.8%,53.6%
CCc1[nH]nc(-c2ccc(OC)cc2)c1-c1ccccc1OCCN(CC)CC,87.7%,101%,104%,93.2%,83.9%,103%,106%
CC[N+](CC)(CCOCCOCC[N+](CC)(CC)Cc1ccc([N+](=O)[O-])cc1)Cc1ccc([N+](=O)[O-])cc1,107%,104%,101%,104%,97.8%,98.1%,101%
Nc1ccc(C2=Nc3cccc4cccc(c34)S2)cc1,83.4%,98.3%,97.2%,45.2%,81.7%,61.4%,76.5%
COc1cc(C2CC(c3ccc(C)cc3)=NN2C(C)=O)ccc1Oc1ccnc2cc(Cl)ccc12 (configuration not stated),59.1%,100%,66.3%,73.6%,52.8%,83.3%,85.3%
CCOC(=O)/C=C(/C)Sc1cc(O)c2ccccc2c1O,-37.1% (active),-82.2% (active),-40.2% (active),-75.9% (active),122%,17.3%,3.07% (active)
O=c1cc(-c2cccnc2)oc2c1ccc1ccccc12,81.1%,67%,81.5%,73.6%,55.7%,89.2%,95.8%
O=NC1CC=CCC1c1ccccc1 (configuration not stated),105%,112%,105%,108%,95.6%,104%,112%
C[C@]12CC[C@@H]3c4ccc(O)cc4CC[C@H]3[C@@H]1CC[C@@H]2NS(=O)(=O)c1cccc(Br)c1,69.2%,48.4%,81.4%,37.5%,44.2%,89.4%,51.2%
NNC(=O)NO,99%,108%,103%,94%,101%,99.9%,98.2%
Cc1nn(-c2ccccc2)c2nc3c(nc12)C(=O)CCC3,90.9%,98.1%,105%,84.9%,91.6%,92%,87.1%

Structure (SMILES),growth (BT-549 breast),growth (MDA-MB-435 melanoma),growth (SW-620 colon),growth (MCF7 breast),growth (HCT-116 colon),growth (HCC-2998 colon),growth (KM12 colon)
Fc1ccc(-c2nnc(/C=C/c3cn(-c4ccccc4)nc3-c3ccccc3)o2)cc1,86.6%,100%,86.6%,94%,57%,95%,102%
O=C(NN(C(=O)c1ccccc1)c1cccs1)c1ccccc1,98%,124%,104%,110%,93.7%,103%,117%
O=C(Nc1ccc(Cl)cc1)Nc1ccc(Nc2nncc3ccccc23)cc1,15.7%,13.7%,27%,5.46% (active),15.2%,30.7%,18.9%
CCC(C)CC(CC)NCCN1CCN(C(CC)CC(C)CC)C1=S (configuration not stated),78.6%,26.8%,29.1%,-60.9% (active),16.4%,-45.6% (active),24.4%
CC1=NN(c2ccccc2Cl)C(=O)/C1=C\c1cn(S(=O)(=O)c2ccc(C)cc2)c2ccccc12,112%,105%,98.4%,113%,88.2%,88.5%,109%
Oc1ccc(Cc2ccc(O)c(C3CC(c4ccc(Cl)cc4)=NN3)c2)cc1C1CC(c2ccc(Cl)cc2)=NN1 (configuration not stated),36.2%,3.35% (active),13.6%,17.5%,1.4% (active),11.3%,12%
N#CCCCCCn1c2ccccc2c2c3c(c4c5ccccc5[nH]c4c21)C(=O)N(O)C3=O,16.1%,14.3%,12.5%,6.24% (active),-33.3% (active),1.36% (active),4.16% (active)
CCCCCCCC1(C)NC(=O)NC1=O (configuration not stated),121%,123%,100%,97.6%,103%,140%,113%
O=C(O)c1ccc(NC(=O)c2cccc(Nc3ccnc(C(F)(F)F)c3)c2)cc1,95.8%,106%,103%,96.8%,95%,104%,107%
COc1ccc(Nc2nccc(N3CCN(c4c5ccc(Cl)cc5nc5ccc(OC)cc45)CC3)n2)cc1,90.5%,55.8%,60.1%,37.6%,24%,93.9%,73.9%
CC(c1ccccn1)C(C)(O)C(C)c1ccccn1 (configuration not stated),108%,104%,112%,103%,108%,104%,105%
CSc1ccc2c(c1)N(CCC1CCCCN1C)c1ccccc1S2 (configuration not stated),67.9%,42.6%,75.6%,5.18% (active),42.3%,34.4%,45%
CN(C)c1cccc2c(S(=O)(=O)N[C@H]3CC[C@H]4[C@@H]5CCc6cc(O)ccc6[C@H]5CC[C@]34C)cccc12,35.9%,-46.4% (active),24.8%,12.9%,13.1%,60.6%,18.5%
Nc1nonc1-c1nc2ccccc2n1CC(=O)Nc1ccc2c(c1)COC2=O,81.3%,5.9% (active),59.1%,73.8%,74.1%,92.3%,64.4%
CC(NC(=O)C(C)Oc1ccc(Cl)cc1Cl)C(=O)O (configuration not stated),108%,104%,105%,99.1%,89.6%,94.4%,109%
c1ccc(Nc2nnc(-c3cc(-c4cccnc4)n(-c4ccccc4)n3)s2)cc1,85.8%,80.7%,97.1%,95.7%,76.8%,72.5%,60.3%
CC/C(=C\c1ccc(N(C)C)cc1)c1ccncc1,65.8%,-6.41% (active),19.9%,28.8%,22.2%,66.6%,20.4%
O=C(Nc1ccc(OCc2nnc(-c3ccccc3)o2)c(F)c1)Nc1ccc(Cl)c(C(F)(F)F)c1,68.3%,27.5%,17.6%,8.14% (active),9.64% (active),14.4%,1.65% (active)
